Data as given in ChEMBL document CHEMBL3988442, “University of Dundee, Small-Polar-MMV Screening Library” (2021).

These molecules were tested against AMP-activated protein kinase, AMPK (Homo sapiens) (UniProt P54646+O43741+P54619+Q9UGJ0+Q9Y478+Q13131+Q9UGI9) (assay: AMP-dependent Kinase enzyme assay. An in vitro enzyme assay that detects ADP turnover that is directly proportional to AMPK activity. This uses naive AMPK that is activated during the assay with MK-8722). Details: 30 µM.
Type: functional
Parameters: scale not given: direction of the effect not stated beside the values

Compound | Percent Effect
C=Cn1cc(CN2CCC(c3ncc(Cl)cc3S(C)(=O)=O)CC2)c(C)n1 | 13.4%
CCOC(=O)c1n[nH]cc1CN1CCCC(N(C)Cc2ccccc2)C1 (stereo not given) | -0.954%
OCCc1cc(C2CCCN2c2ncccn2)n[nH]1 (stereo not given) | 11.9%
Cc1c(NC(=O)c2cnc[nH]2)cccc1C(=O)NC(C)(C)C | 15%
Cc1cc(N2CCC3(CCCN(CCO)C3=O)C2)nc2ccccc12 (stereo not given) | 9.84%
O=C1NCCCN1Cc1nc(-c2ccc(N3CCCCC3)cc2)no1 | 3.5%
Cc1ccccc1-c1noc(-c2ccc(NCC3COCCO3)nc2)n1 (stereo not given) | 6.52%
CCOc1ccc(Cl)cc1CCNC(=O)c1ccc(=O)n(C)c1 | 7.18%
CS(=O)(=O)c1ccc(Cl)c(C(=O)NCCC2=CCCCC2)c1 | -0.566%
O=S(=O)(c1cn[nH]c1)N1CCC(O)(CN2CCOCC2)C1 (stereo not given) | 3.92%
Cc1cc(Cl)c(C)c(S(=O)(=O)N2CCN(Cc3ccncc3)CC2)c1Cl | -2.88%
CN(C)c1ncccc1CNC(=O)CCNc1ncccn1 | -6.85%
CN1CCOC(CNCC(=O)NCCc2ccc(F)cc2)C1 (stereo not given) | 4.27%
COC(=O)C1(NCC(=O)Nc2cc(C)ccc2OC)CCCCC1 | -3.05%
Cn1cccc1C(=O)NCc1ccnc(C2CCCOC2)n1 (stereo not given) | 6.83%
CN1CCOC(CNC(=O)CCCc2ccccc2)C1 (stereo not given) | -9.04%
O=C(Nc1ccccc1OCCc1ccccn1)N1CCOCC1 | 10.6%
CCCS(=O)(=O)NCc1ncc(C)c(OC)c1C | 6.9%
COC(=O)c1ccoc1CN(C)CC(=O)NC1CC1 | -3.6%
COC(=O)c1ccoc1CN(C)CC(=O)NC1CCS(=O)(=O)C1 (stereo not given) | -0.853%

Compound | Percent Effect
Cc1cc(N2CCC3(CCCN(CCO)C3=O)C2)nc(C)c1C#N (stereo not given) | 14.2%
CCCc1nn(Cc2ccc(Br)s2)c(=O)o1 | 9.29%
CCCNC(=O)CNC(=O)CC1CCCc2cc(OC)ccc21 (stereo not given) | -4.21%
CC(=O)c1cnc(NCCCN2CCOCC2)nc1C | -7.41%
Cc1cc(C)n(CC2CCN(CC(O)COc3ccccc3)CC2)n1 (stereo not given) | 2.9%
COc1ccccc1OCc1nc2cc3c(cc2c(=O)o1)OCCCO3 | -8.93%
CN(C)C(CNC(=O)c1[nH]nc(C2CC2)c1Br)C1CC1 (stereo not given) | -3.39%
CNC(=O)Cc1ccc(NC(=O)NCc2ncc(C)s2)cc1 | -2.7%
CN(Cc1ccc2c(c1)OCO2)Cc1cscn1 | -5.54%
CN(C)c1nc2c(c(=O)[nH]1)Cc1ccccc1OC2 | 2.09%
CN(C)c1cccc(C(=O)Nc2ccn(CCc3ccncc3)n2)c1 | 12.1%
CCS(=O)(=O)NCc1nc(C)cc(N2CCOCC2)n1 | 0.985%
CCc1ccc(NC(=O)CCN2CC(n3nc(C)cc3C)C2)cc1 | -4.58%
C=C(C)COc1cccc(CNCc2nc3ccccc3c(=O)[nH]2)c1 | 1.56%
Nc1nc2c(c(NCc3nccs3)n1)CCN(CC1CCCC1)CC2 | 1.23%
CCN(CC1=CCN(C)CC1)C(=O)CCOC | -8.72%
Cc1ccc(OCc2occc2C(=O)N2CCCCC(N)C2)cc1 (stereo not given) | 5.88%
CC(C)N1CC(c2ccnc(Nc3nccs3)n2)C1 | 13.4%
Cc1nn2cccnc2c1C(=O)NCc1ccccc1OCC1CC1 | 2.06%
COc1cc(C(=O)O)cc(I)c1OCC(=O)NCCc1ccccc1 | 11.9%
